Measurements: PubChem BioAssay
Activity calls are given as the source filed them. Unless noted, how the calls were made is not given here.

Assays:
[1] = system: Wnt5a (protein binding on small-molecule microarray); test: Wnt5a binders on small-molecule microarray, primary screen, biophysical, 635/667 nm fluorescence (AID 1142); settings: 635 nm fluorescence, higher = more signal;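 further: fluorescence read at 667 nm with signal to noise per printed feature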
[2] = cell viability in Huh7 cells, primary screen, cytotoxicity control for HCV replication inhibitor project, CellTiter-Glo luminescence, basal, 48 h (AID 1143); settings: Huh7 HCV replicon, higher = more signal, called active from +8 up or from −8 down;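 further: Huh7 hepatoma cells carrying a hepatitis C replication reporter with no stimulus; test concentration not given here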
[3] = P. aeruginosa biofilm formation inhibitors, primary screen, PAO1 strain, BacTiter-Glo luminescence, LB-PBS (AID 1144); settings: 12 h, higher = more signal
[4] = CREB reporter modulators without forskolin, primary screen, cell-based, PC12, CRE-LacZ reporter, unstimulated (AID 1145); settings: no forskolin, luminescence, 4.5 h, higher = more signal, called active from +8 up or from −8 down
[5] = CREB reporter modulators under forskolin, primary screen, cell-based, PC12, CRE-LacZ reporter, forskolin-stimulated (AID 1146); settings: luminescence, 4.5 h, higher = more signal, called active from +8 up or from −8 down;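 further: PC12 cells with 6xCRE LacZ reporter stimulated by forskolin 10 µM; beta-galactosidase reporter signal reflecting CREB driven transcription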
[6] = biological target: Streptavidin (Streptomyces avidinii) (UniProt P22629); test: streptavidin binders on small-molecule microarray, primary screen, artefact control for SMM compound annotation, biophysical, 635/667 nm fluorescence (AID 1147); settings: streptavidin binding, higher = more signal;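 further: signal reflects streptavidin binding to arrayed compounds as a control protein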
[7] = small-molecule binders of probe aInhba, primary screen, biochemical, small-molecule microarray, 635/667 nm fluorescence (AID 1148); settings: higher = more signal;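 further: score merges 667nm spot fluorescence with signal-to-noise for antibody binding to printed compounds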
[8] = biological target: Torsin-1A (Homo sapiens) (UniProt O14656); test: torsin A binders from cell lysate, primary screen, small-molecule microarray, wild-type, 635/667 nm (AID 1149); settings: COS7 hTOR1A-WT lysate, 635 nm fluorescence, higher = more signal
[9] = biological target: Torsin-1A (Homo sapiens) (UniProt O14656); test: small-molecule binders of mutant TOR1A in lysate, primary screen, cell lysate, small-molecule microarray, COS7 lysate, 635/667 nm fluorescence (AID 1150); settings: COS7 hTOR1A mutant lysate, 635 nm fluorescence, higher = more signal;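 further: score pools 667 nm emission and signal to noise measuring lysate protein binding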
[10] = system: Sonic hedgehog protein (Shh); test: small-molecule binders of Shh protein, primary screen, biochemical, small-molecule microarray, 635/667 nm fluorescence (AID 1151); settings: small-molecule microarray binding, 635 nm fluorescence; higher = more signal;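 further: Shh protein binding to compounds spotted on small-molecule microarray slides; score combines spot fluorescence intensity with signal-to-noise across triplicate slides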
[11] = E. coli DRC41 culture turbidity changes, primary screen, E. coli filamentation inducer project, strain DRC41, OD650, 48 h (AID 1152);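 further: E. coli MC1000 strain DRC41 lacking acrAB efflux pump and sulA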; settings: E. coli DRC41 (acrAB sulA), higher = more signal, called active from +8 up or from −8 down
[12] = small-molecule binders of probe aLefty1, primary screen, biochemical, small-molecule microarray, 635/667 nm fluorescence (AID 1153); settings: higher = more signal;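 further: score merges spot fluorescence with signal-to-noise ratio from the scanned slide images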
[13] = PSAC antagonists in infected red cells, primary screen, cell-based, P. falciparum Indochina, OD700, 1 h (AID 1154); settings: P. falciparum Indochina infected RBC osmotic lysis, higher = more signal, called active from +8 up or from −8 down
[14] = PSAC antagonists in infected red cells, primary screen, cell-based, P. falciparum Indochina, OD700, 2 h (AID 1155);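 further: lysis reports solute entry through the parasite surface anion channel PSAC; channel blockers reduce lysis of infected cells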; settings: P. falciparum Indochina infected erythrocytes, osmotic lysis OD700; higher = more signal, called active from +8 up or from −8 down
[15] = osmotic lysis modulators in infected erythrocytes, primary screen, PSAC antagonist project, cell-based, P. falciparum Indochina, OD700, 3 h (AID 1156); settings: higher = more signal, called active from +8 up or from −8 down
[16] = PSAC antagonists in infected red cells, primary screen, cell-based, P. falciparum Indochina, OD700, 18 h (AID 1157); settings: P. falciparum Indochina infected erythrocytes, osmotic lysis OD700, 18 h; higher = more signal, called active from +8 up or from −8 down
[17] = modulators of S6 phosphorylation in cells, primary screen, cell-based, A549, cytoblot, luminescence, serum-stimulated (AID 1158); settings: A549 phospho-S6 cytoblot, 5 h, higher = more signal;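 further: serum-stimulated A549 lung adenocarcinoma cells; signal is phosphorylated S6 detected by cytoblot immunostaining with HRP secondary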
[18] = biological target: NADPH oxidase 2 (Homo sapiens) (UniProt P04839); test: NOX2-dependent H2O2 signal modulators, primary screen, NOX inhibitor project, cell-based, HEK293-NOX2, PMA-stimulated, Amplex Red fluorescence (AID 1159); settings: 45 min, higher = more signal, called active from +8 up or from −8 down; further: test concentration not given here
[19] = biological target: NADPH oxidase 4 (Homo sapiens) (UniProt Q9NPH5); test: NOX4-dependent H2O2 signal modulators, primary screen, NOX inhibitor project, cell-based, HEK293-NOX4, tetracycline-induced, Amplex Red fluorescence (AID 1160); settings: 45 min, higher = more signal, called active from +8 up or from −8 down
[20] = biological target: NADPH oxidase 5 (Homo sapiens) (UniProt Q96PH1); test: NOX5-dependent H2O2 signal modulators, primary screen, NOX inhibitor project, cell-based, HEK293-NOX5, Amplex Red fluorescence (AID 1161); settings: HEK293-NOX5, ionomycin, 45 min, higher = more signal
NADPH oxidase 5 (Homo sapiens), sequence (Q96PH1 whole entry, looked up): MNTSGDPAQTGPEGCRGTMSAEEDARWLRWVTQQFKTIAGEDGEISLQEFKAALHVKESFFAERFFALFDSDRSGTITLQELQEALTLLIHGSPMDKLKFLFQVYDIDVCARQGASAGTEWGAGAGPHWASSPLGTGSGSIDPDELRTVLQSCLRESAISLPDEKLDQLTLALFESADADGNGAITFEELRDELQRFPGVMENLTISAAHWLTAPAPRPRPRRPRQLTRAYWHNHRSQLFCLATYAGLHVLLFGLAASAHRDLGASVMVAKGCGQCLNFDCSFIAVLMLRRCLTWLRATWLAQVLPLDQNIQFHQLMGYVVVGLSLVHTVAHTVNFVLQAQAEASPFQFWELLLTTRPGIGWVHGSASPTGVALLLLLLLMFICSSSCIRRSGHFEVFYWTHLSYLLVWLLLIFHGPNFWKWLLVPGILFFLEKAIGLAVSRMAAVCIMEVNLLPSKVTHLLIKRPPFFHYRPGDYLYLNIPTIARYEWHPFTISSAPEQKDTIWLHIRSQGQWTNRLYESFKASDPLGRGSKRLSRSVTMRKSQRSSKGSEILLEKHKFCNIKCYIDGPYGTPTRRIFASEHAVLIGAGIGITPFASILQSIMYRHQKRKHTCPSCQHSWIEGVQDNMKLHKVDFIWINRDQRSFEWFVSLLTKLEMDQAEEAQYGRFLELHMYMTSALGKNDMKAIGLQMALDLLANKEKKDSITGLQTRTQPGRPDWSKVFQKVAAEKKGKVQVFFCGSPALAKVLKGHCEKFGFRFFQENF

NADPH oxidase 4 (Homo sapiens), sequence (Q9NPH5 whole entry, looked up): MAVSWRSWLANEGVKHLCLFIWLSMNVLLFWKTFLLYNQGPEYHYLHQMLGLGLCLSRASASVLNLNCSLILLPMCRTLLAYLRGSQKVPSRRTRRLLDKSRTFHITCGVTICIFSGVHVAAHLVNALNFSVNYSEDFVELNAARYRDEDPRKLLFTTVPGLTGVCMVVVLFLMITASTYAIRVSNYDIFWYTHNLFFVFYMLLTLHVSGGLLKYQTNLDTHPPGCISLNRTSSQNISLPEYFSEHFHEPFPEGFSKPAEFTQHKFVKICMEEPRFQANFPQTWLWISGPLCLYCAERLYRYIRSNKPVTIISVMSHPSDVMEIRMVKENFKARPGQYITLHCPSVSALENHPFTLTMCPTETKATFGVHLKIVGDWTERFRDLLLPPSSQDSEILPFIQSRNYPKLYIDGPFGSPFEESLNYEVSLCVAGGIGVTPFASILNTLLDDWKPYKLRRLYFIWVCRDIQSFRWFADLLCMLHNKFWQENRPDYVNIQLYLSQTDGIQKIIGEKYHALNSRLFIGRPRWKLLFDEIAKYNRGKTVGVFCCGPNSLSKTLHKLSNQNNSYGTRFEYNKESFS
NADPH oxidase 2 (Homo sapiens), sequence (P04839 whole entry, looked up): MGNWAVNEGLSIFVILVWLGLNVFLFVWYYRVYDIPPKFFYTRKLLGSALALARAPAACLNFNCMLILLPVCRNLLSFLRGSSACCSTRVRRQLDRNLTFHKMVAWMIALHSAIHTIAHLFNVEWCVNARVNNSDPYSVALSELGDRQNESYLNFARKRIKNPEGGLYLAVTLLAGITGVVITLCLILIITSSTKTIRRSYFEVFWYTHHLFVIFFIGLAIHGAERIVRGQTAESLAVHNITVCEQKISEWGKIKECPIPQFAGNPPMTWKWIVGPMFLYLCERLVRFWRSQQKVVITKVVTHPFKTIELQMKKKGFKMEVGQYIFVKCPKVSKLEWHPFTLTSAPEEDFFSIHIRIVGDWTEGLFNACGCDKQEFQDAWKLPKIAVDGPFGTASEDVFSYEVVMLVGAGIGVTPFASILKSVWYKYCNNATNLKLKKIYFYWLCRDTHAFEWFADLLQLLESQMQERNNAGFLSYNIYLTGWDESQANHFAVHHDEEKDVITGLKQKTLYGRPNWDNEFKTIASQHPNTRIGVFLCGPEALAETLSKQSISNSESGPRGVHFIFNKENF
Torsin-1A (Homo sapiens), sequence (O14656 whole entry, looked up): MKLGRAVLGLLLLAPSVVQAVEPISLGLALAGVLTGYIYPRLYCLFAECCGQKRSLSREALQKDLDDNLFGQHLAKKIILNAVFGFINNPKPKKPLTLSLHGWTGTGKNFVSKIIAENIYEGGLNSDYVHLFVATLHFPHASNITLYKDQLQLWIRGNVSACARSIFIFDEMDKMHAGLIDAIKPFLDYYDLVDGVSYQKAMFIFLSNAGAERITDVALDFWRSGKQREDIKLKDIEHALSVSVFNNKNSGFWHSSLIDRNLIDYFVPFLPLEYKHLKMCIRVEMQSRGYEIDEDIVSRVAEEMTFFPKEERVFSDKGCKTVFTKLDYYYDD
Streptavidin (Streptomyces avidinii), sequence (P22629 whole entry, looked up): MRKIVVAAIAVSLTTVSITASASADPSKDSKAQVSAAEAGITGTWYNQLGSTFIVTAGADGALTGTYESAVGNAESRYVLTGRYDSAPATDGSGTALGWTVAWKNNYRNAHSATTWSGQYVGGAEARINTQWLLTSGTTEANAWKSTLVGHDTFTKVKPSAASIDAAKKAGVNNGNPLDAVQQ

SMILES | composite z-score [1] | z-score [2] | z-score [3] | z-score [4] | z-score [5] | composite z-score [6] | composite z-score [7] | composite z-score [8] | composite z-score [9] | composite z-score [10] | z-score [11] | composite z-score [12] | z-score [13] | z-score [14] | z-score [15] | z-score [16] | z-score [17] | z-score [18] | z-score [19] | z-score [20]
CC[C@@H](c1ccccc1)n1c(=O)n2n(c1=O)[C@H]1[C@H](O)[C@@H]3O[C@@H]3C(=NOCc3ccccc3)[C@H]1CC2 | 0.0576 | -3.91 (inactive) | 0.479 (inactive) | 0.248 (inactive) | 0.706 (inactive) | 0.347 | -0.0131 | 0.106 | 0.223 | 1.05 | -1.08 (inactive) | 0.0004 | 2.18 (inactive) | 0.0656 (inactive) | 1.1 (inactive) | 0.454 (inactive) | 0.3 | 1.55 (inactive) | -0.989 (inactive) | 1.21
C=CCOCC1CN2[C@@H](CC[C@@H](C)[C@@H]2c2ccc(Br)cc2)C(=O)O1 (stereo not given in full) | -0.234 | -0.0112 (inactive) | 1.1 (inactive) | 0.829 (inactive) | -0.0565 (inactive) | 0.0804 | -0.367 | 0.318 | 0.499 | 0.257 | 0.298 (inactive) | -0.147 | 0.517 (inactive) | 0.456 (inactive) | -1.14 (inactive) | 0.247 (inactive) | -0.665 | 0.286 (inactive) | -0.604 (inactive) | -2.74
CCN1C(=O)[C@H]2[C@@H]3C(=CC[C@H]2C1=O)C(=O)[C@H]1O[C@H]1[C@H]3O | 0.116 | -5.2 (inactive) | 1.41 (inactive) | 2.79 (inactive) | 21.9 (active) | 0.49 | -0.183 | 0.734 | 0.348 | 1.64 | -1.08 (inactive) | -0.214 | 1.17 (inactive) | 0.497 (inactive) | 0.244 (inactive) | 0.282 (inactive) | -0.383 | 0.428 (inactive) | -1.86 (inactive) | 0.121
CCN1C(=O)[C@H]2[C@H]3[C@H](O)[C@H](O)CC(=NO[C@H](C)c4cn([C@H](CO)Cc5ccccc5)nn4)[C@@H]3CC[C@H]2C1=O | 0.217 | 0.399 (inactive) | 1.05 (inactive) | -0.385 (inactive) | -0.228 (inactive) | 0.307 | -0.105 | 0.265 | 0.556 | 0.742 | -0.238 (inactive) | -0.323 | 0.334 (inactive) | 0.15 (inactive) | -0.0073 (inactive) | 0.123 (inactive) | -0.598 | 0.384 (inactive) | 0.293 (inactive) | -0.116
CC(C)=CCCC(C)=CCON=C1C[C@@H](O)[C@@H](O)[C@@H]2[C@@H]3C(=O)N(Cc4ccc5c(c4)OCO5)C(=O)[C@@H]3CC[C@@H]12 | -0.0188 | -0.292 (inactive) | 0.73 (inactive) | 0.252 (inactive) | 0.217 (inactive) | 1.19 | -0.0791 | 1.01 | 0.606 | 0.816 | 0.253 (inactive) | 0.0315 | 31.3 (active) | 5.69 (inactive) | 2.24 (inactive) | 1.46 (inactive) | -0.274 | -1.3 (inactive) | -0.0437 (inactive) | -2.6
CC(C)[C@H](NC(=O)OC(C)(C)C)[C@@H](O)CC(=O)C(C)(C)C | -0.103 | 0.207 (inactive) | -1.09 (inactive) | -0.795 (inactive) | -0.422 (inactive) | 0.247 | -0.148 | 0.322 | 0.0647 | 0.473 | 0.14 (inactive) | -0.267 | -0.0522 (inactive) | 0.0094 (inactive) | 0.155 (inactive) | 0.126 (inactive) | 0.372 | 2.2 (inactive) | 0.34 (inactive) | 0.195
C[C@H]1CC[C@@H](C(=O)O)N[C@@H]1c1ccc(C#Cc2ccccc2)cc1 | 0.177 | -7 (inactive) | 0.696 (inactive) | 0.112 (inactive) | -1.58 (inactive) | 2.04 | -0.0403 | 0.587 | 0.439 | 1.53 | -0.553 (inactive) | -0.101 | 0.0311 (inactive) | -0.0838 (inactive) | 0.26 (inactive) | -0.267 (inactive) | -0.895 | -0.217 (inactive) | 1.11 (inactive) | 1.93
C[C@H]1C=CCC(=O)OC[C@H](C)C(=O)N2CCC[C@H]2C(=O)OC1 | 0.193 | -0.401 (inactive) | -0.324 (inactive) | -0.324 (inactive) | 0.0267 (inactive) | -0.176 | -0.182 | 3.32 | 3.03 | 2.35 | 0.392 (inactive) | -0.199 | 0.158 (inactive) | -0.157 (inactive) | 0.484 (inactive) | 0.0217 (inactive) | -0.732 | 0.166 (inactive) | 0.515 (inactive) | -0.957
C=CC[C@@H]1C=C[C@H](Oc2ccc(C)cc2)[C@@H](COC(=O)NCc2cccc3ccccc23)O1 | 0.243 | -2.06 (inactive) | -0.607 (inactive) | -0.527 (inactive) | -0.868 (inactive) | -0.142 | -0.156 | -0.0815 | -0.0604 | 0.701 | -0.575 (inactive) | -0.0501 | 2.39 (inactive) | 0.852 (inactive) | -0.508 (inactive) | 0.346 (inactive) | -0.783 | 0.839 (inactive) | -0.187 (inactive) | -0.146
